High-throughput results as filed in PubChem.
Rows were chosen to be rich in hits. Some 10% of all compounds tested hit in one or more screens of this group.
BAZ2B inh – qHTS Assay for Inhibitors of BAZ2B; Bromodomain adjacent to zinc finger domain protein 2B (Homo sapiens), Q9UIF8; Potency, µM (doses to about 114 µM), for the others: top-dose activity change, negative = inhibition, actives largely listed as inhibitors; 360,000 tested, 4.4% active; AlphaScreen BAZ2B-H3K14Ac peptide displacement; note: % is set by controls: 0 for no effect and ±100 for the full control effect; nearly all actives have a fitted effect of over 60% in size
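Compounds, titrated to a top concentration of 110 uM, were incubated 30 min at room temperature with preformed BAZ2B/acetyl-K14 H3 peptide complex (50 nM each). Proximity signal was measured by AlphaScreen after 20 min with beads.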
G9a block – qHTS Assay for Inhibitors of Histone Lysine Methyltransferase G9a; Histone-lysine N-methyltransferase EHMT2 (Homo sapiens), Q96KQ7; G9a H3K9 monomethylation, AlphaScreen, 2 h; Potency, µM (series often up to 102 µM), without a hit: at the highest dose activity, negative = inhibition, actives largely listed as inhibitors; 350,000 tested, 8.8% active; AID 504332, 2011; note: % is set by controls: 0 for no effect and ±100 for the full control effect; nearly all actives have a fitted effect of over 75% in size
Target sequence (Q96KQ7 913-1193 limits assumed): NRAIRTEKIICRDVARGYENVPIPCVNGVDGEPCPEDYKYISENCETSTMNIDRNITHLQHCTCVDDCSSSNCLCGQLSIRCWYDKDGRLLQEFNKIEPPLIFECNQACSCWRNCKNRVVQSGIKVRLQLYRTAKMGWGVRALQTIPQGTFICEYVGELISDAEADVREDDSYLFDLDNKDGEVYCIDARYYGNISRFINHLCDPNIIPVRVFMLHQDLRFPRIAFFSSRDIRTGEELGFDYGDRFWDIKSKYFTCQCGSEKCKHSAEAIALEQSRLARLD
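Compounds were preincubated with 20 nM G9a for 15 min, after which biotinylated H3K9 peptide (500 nM) and SAM (20 uM) started a 2 h room-temperature reaction. Monomethylated product was quantified by antibody-based AlphaScreen chemiluminescence.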
GLS inh – qHTS for Inhibitors of Glutaminase (GLS); Glutaminase kidney isoform, mitochondrial (Homo sapiens), O94925; GLS enzymatic activity, qHTS titration; Potency, µM (series often up to 45.5 µM), without a hit: top-dose activity change, negative = inhibition, actives largely listed as inhibitors; 410,000 tested, 0.21% active; note: % is set by controls: 0 for no effect and ±100 for the full control effect
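hKGA in 45 mM KH2PO4 (pH 8.2), 0.02% Tween-20 with compound, then 1mM L-Glutamine (stock as added) plus glutamate oxidase/HRP/Amplex red coupling mix. Fluorescence read initially and after 30 min at RT; signal change reflects glutamate formation.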
JMJD2A Tudor inh – qHTS Assay for Inhibitors of JMJD2A-Tudor Domain; Lysine-specific demethylase 4A (Homo sapiens), O75164; AlphaScreen JMJD2A-Tudor / H3K4me3 peptide binding; Potency, µM (highest dose often 114 µM), inactives show top-dose activity change, negative = inhibition, hits mostly inhibitors; 390,000 tested, 4.4% active; note: % is set by controls: 0 for no effect and ±100 for the full control effect; nearly all actives have a fitted effect of over 50% in size
HP1b chromo inh – HTS for Inhibitors of HP1-beta Chromodomain Interactions with Methylated Histone Tails | Chromobox protein homolog 1 (Homo sapiens), P83916 | AlphaScreen HP1-beta / biotin-H3K9me3 peptide binding | Potency, µM (titrated, usually from 114 µM), inactives show at the top dose activity change, negative = inhibition, most hits filed as inhibitors | 390,000 tested, 0.56% active; note: nearly all actives have a fitted effect of over 70% in size
Target sequence (P83916 whole entry, looked up): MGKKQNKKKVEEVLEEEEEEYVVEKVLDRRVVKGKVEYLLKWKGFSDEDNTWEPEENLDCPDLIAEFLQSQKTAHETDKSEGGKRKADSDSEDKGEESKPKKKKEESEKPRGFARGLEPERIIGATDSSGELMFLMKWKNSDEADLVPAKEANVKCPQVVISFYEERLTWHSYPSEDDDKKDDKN
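AlphaScreen: HP1-beta (50 nM) preformed 30 min with biotin-H3(1-18)K9me3 peptide (50 nM) in PBS pH 7.4, 0.01% Tween-20. Compound added for 30 min at RT, then streptavidin donor/nickel chelate acceptor beads (10 ug/mL) for 30 min.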
* marks the source's active call; other numbers are inactive results; [ ] = remark or other dose. Calls come from the whole dose curve; as a rule, active = well fitted curve in the direction sought with a large enough effect; inconclusive = small, poorly fitted or top-dose-only effect, or another doubt; inactive = no such curve, though single readings can be large; an effect the other way counts as inactive or inconclusive. Potency is the fitted concentration of half-maximal effect.

How did O=C(O)c1cccc(S(=O)(=O)N2CCCC2)c1 do in these assays?
BAZ2B inh: -4%; G9a block: inconclusive; GLS inh: 5%; JMJD2A Tudor inh: -16%; HP1b chromo inh: 14%

What do the screens show for `Cc1csc(NC(=O)CNS(=O)(=O)c2cccs2)n1`?
BAZ2B inh: -2%; G9a block: 47%[12.7 µM]; GLS inh: inconclusive; JMJD2A Tudor inh: 8.9µM*; HP1b chromo inh: 5%

What do the screens show for `O=C(NCc1ccco1)c1cnn2c1NC(c1ccccc1)CC2C(F)(F)F` (configuration not stated)?
BAZ2B inh: 12%; G9a block: 6%[12.7 µM]; GLS inh: 11%; JMJD2A Tudor inh: inconclusive; HP1b chromo inh: 9%

What do the screens show for `CC1(C)Oc2ccc3ccc(=O)oc3c2-c2cnoc21`?
BAZ2B inh: 50µM*; G9a block: inconclusive; GLS inh: 4%; JMJD2A Tudor inh: inconclusive; HP1b chromo inh: 16%

How did CC(=O)c1cccc(OCC(O)CN2CCN(C(=O)c3ccco3)CC2)c1 (configuration not stated) do in these assays?
BAZ2B inh: 71µM*; G9a block: inconclusive; GLS inh: -3%; JMJD2A Tudor inh: 1.4µM*; HP1b chromo inh: inconclusive

How did COc1ccccc1CN1CC(C(=O)NCc2cccc(Cl)c2)CCC1=O (configuration not stated) do in these assays?
BAZ2B inh: -3%; G9a block: 0%; GLS inh: -7%; JMJD2A Tudor inh: -8%; HP1b chromo inh: 39%

What do the screens show for `O=C(NC(Cc1c[nH]c2ccccc12)c1nnc2n1CCCCC2)c1ccc(Cl)cc1` (configuration not stated)?
BAZ2B inh: -37%; G9a block: -6%; GLS inh: -3%; JMJD2A Tudor inh: -22%; HP1b chromo inh: 11%

What do the screens show for `Cc1c(Br)c([N+](=O)[O-])nn1CC(=O)Nc1ccccn1`?
BAZ2B inh: -25%; G9a block: -44%; GLS inh: 2%; JMJD2A Tudor inh: -9%; HP1b chromo inh: 35%

What do the screens show for `CCCCCC(=O)Nc1ccc(-c2csc(N)n2)cc1`?
BAZ2B inh: inconclusive; G9a block: 40µM*; GLS inh: -13%; JMJD2A Tudor inh: -29%; HP1b chromo inh: 25%

What do the screens show for `c1ccc(Cc2nnc3sc(-c4ccc5c(c4)OCCO5)nn23)cc1`?
BAZ2B inh: 3%; G9a block: 10µM*; GLS inh: -17%; JMJD2A Tudor inh: -4%; HP1b chromo inh: 30%

Results for CC(=O)NC(CC(=O)Nc1cccc(S(=O)(=O)N2CCOCC2)c1)c1ccccc1 (configuration not stated) ?
BAZ2B inh: 5%; G9a block: 6%; GLS inh: -2%; JMJD2A Tudor inh: -16%; HP1b chromo inh: -15%

Results for Cc1ccc(NC(=O)C[n+]2cc(-c3ccc(C)cc3)n3c2CCC3)cc1 ?
BAZ2B inh: 4%; G9a block: -49%; GLS inh: -25%; JMJD2A Tudor inh: 8.9µM*; HP1b chromo inh: 17%

How did CCOc1ccc(/C=N/NC(=O)C(C)N(c2ccc(OC)cc2)S(C)(=O)=O)cc1OCC (configuration not stated) do in these assays?
BAZ2B inh: -7%; G9a block: 0%; GLS inh: 8%; JMJD2A Tudor inh: -15%; HP1b chromo inh: 22%

What do the screens show for `CC(C)(C)OC(=O)N1CCN(C(=O)Cn2cc(CCO)nn2)CC1`?
BAZ2B inh: -6%; G9a block: 13%[59 µM]; GLS inh: 2%; JMJD2A Tudor inh: -12%; HP1b chromo inh: 46%

How did Cc1ccc(NC(=S)N(CCCN2CCOCC2)Cc2ccco2)cc1C do in these assays?
BAZ2B inh: inconclusive; G9a block: -30%; GLS inh: 2%; JMJD2A Tudor inh: -20%; HP1b chromo inh: 11%

How did Nc1nc(NC(=O)Cc2ccccc2)nn1-c1ccccc1 do in these assays?
BAZ2B inh: 32µM*; G9a block: 0%[12.7 µM]; GLS inh: -3%; JMJD2A Tudor inh: inconclusive; HP1b chromo inh: 60%

What do the screens show for `COc1cc(C(=S)N2CCCC2)cc(OC)c1O`?
BAZ2B inh: -3%; G9a block: 32µM*; GLS inh: 2%; JMJD2A Tudor inh: 2%; HP1b chromo inh: -25%

How did CCC1CCCCN1Cc1ccc(OC)c(C)c1 (configuration not stated) do in these assays?
BAZ2B inh: 56µM*; G9a block: 50µM*; GLS inh: 3%; JMJD2A Tudor inh: 7.1µM*; HP1b chromo inh: inconclusive

What do the screens show for `Cc1cc(C)nc(SCc2nc3nc(C)cc(C)n3c2Br)n1`?
BAZ2B inh: -19%; G9a block: 50µM*; GLS inh: 0%; JMJD2A Tudor inh: -9%; HP1b chromo inh: 24%

How did CS(=O)c1ccccc1-c1nc(-c2cccc(Cl)c2)no1 (configuration not stated) do in these assays?
BAZ2B inh: 3%; G9a block: -3%; GLS inh: -3%; JMJD2A Tudor inh: 35µM*; HP1b chromo inh: -2%

Results for Cc1cc(Oc2cc(NN3CCCCC3)c([N+](=O)[O-])cc2[N+](=O)[O-])c(C(=O)c2ccccc2)cc1Cl ?
BAZ2B inh: inconclusive; G9a block: inconclusive; GLS inh: -1%; JMJD2A Tudor inh: inconclusive; HP1b chromo inh: -16%

How did COc1cc(CN2CCNC(=O)C2CC(=O)N(C)CCC2CCOCC2)cc(OC)c1 (configuration not stated) do in these assays?
BAZ2B inh: -8%; G9a block: -2%[0.501 µM]; GLS inh: 40%; JMJD2A Tudor inh: inconclusive; HP1b chromo inh: 22%

How did O=c1cc(-c2ccc(O)c(O)c2)oc2cc(O)c(C3OC(CO)C(O)C(O)C3O)c(O)c12 (configuration not stated) do in these assays?
BAZ2B inh: inconclusive; G9a block: -3%[12.7 µM]; GLS inh: 33%; JMJD2A Tudor inh: 25µM*; HP1b chromo inh: 4%

Results for Cc1ccc(C2=NN=C(NC(=O)C(F)(F)F)SC2)cc1 ?
BAZ2B inh: -2%; G9a block: 28µM*; GLS inh: 1%; JMJD2A Tudor inh: -29%; HP1b chromo inh: -3%

Results for O=c1[nH]c2cc3c(cc2cc1CN(Cc1ccccc1)Cc1nnnn1Cc1ccco1)OCCO3 ?
G9a block: 25µM*; GLS inh: -10%; JMJD2A Tudor inh: inconclusive; HP1b chromo inh: -20%

How did COc1ccc(-c2nc3c(c(SC)n2)Cc2c(CO)cnc(C)c2O3)cc1 do in these assays?
BAZ2B inh: -15%; G9a block: -34%[59 µM]; GLS inh: -5%; JMJD2A Tudor inh: -8%; HP1b chromo inh: -8%

What do the screens show for `O=[N+]([O-])c1ccc(Sc2nnnn2-c2ccccc2)c(Cl)c1`?
BAZ2B inh: inconclusive; G9a block: 50µM*; GLS inh: -5%; JMJD2A Tudor inh: inconclusive; HP1b chromo inh: inconclusive

What do the screens show for `C[C@@H]1NC(=O)c2cc([N+](=O)[O-])cc(I)c2NCCCC[C@@H](C(N)=O)NC(=O)[C@H](CC(N)=O)NC1=O`?
BAZ2B inh: inconclusive; G9a block: 32µM*; GLS inh: 0%; JMJD2A Tudor inh: -20%; HP1b chromo inh: 33%

Results for CC(C)c1nnc(NC(=O)c2ccc3c(c2)OCO3)s1 ?
BAZ2B inh: -18%; G9a block: -44%; GLS inh: -8%; JMJD2A Tudor inh: 9%; HP1b chromo inh: 20%
